RTF Ca sens inh: cardiac RTF calcium desensitization. AID 493244. inhibition, % at 7.15 µM. hit rate 0.12% among 340,000. IANBD-labeled cardiac RTF, Ca2+ fluorescence. P19429+P45379;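 active = inhibition above the mean inhibition of all tested compounds plus 3 SD, cut at about 17% in these data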;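 also: assay run at fixed EC70 calcium of 1.6 mM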
RTF Ca sens act: increases calcium sensitivity of human cardiac regulated thin filaments; activation, % at 7.2 µM; IANBD-labeled TnC RTF fluorescence at EC20 calcium; 0% EC20 calcium, 100% full calcium; hit rate 0.24% among 340,000; AID 493008; P19429+P45379;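 active = activation above the mean over all tested compounds plus 3 SD, cut at about 30% in these data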;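 also: rise in fluorescence read as greater calcium sensitivity of cardiac thin filaments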
LANA DNA inh: KSHV C-LANA DNA binding inhibition; MBP-C-LANA/FAM-LBS DNA binding, fluorescence polarization; inhibition, % at 9 µM; hit rate 0.078% among 340,000;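 active = highest replicate inhibition at or above 60% at 9 µM, even if other replicates fall short; inactive = all replicates below 60% inhibition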;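 also: 0% = neutral control wells and 100% = 4 µM acridine orange control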
Keap1-Nrf2 PPI: inhibitors of human Keap1-Nrf2 protein-protein interaction. AID 504523. Keap1 Kelch-Nrf2 peptide fluorescence polarization, 1536-well. hit rate 0.15% among 340,000. inhibition, % at 9.4 µM; in the data active = inhibition above about 12%;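 also: human Keap1 Kelch domain with fluorescein labeled Nrf2 9mer peptide probe; 0% = neutral control wells and 100% = peptide positive control; higher means more block of Keap1 binding to Nrf2 peptide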
LANA-H2B inh: blocks KSHV LANA binding to histone H2A/H2B | Q9QR71 | cell-free LANA-H2A/H2B peptide, fluorescence polarization | inhibition, % (concentration not given with the values) | hit rate 0.6% among 320,000 | AID 2629; in the data active = inhibition mostly above about 10%, no sharp cut-off; inactive = mostly below about 6.7%
Target sequence (Q9QR71 whole entry, looked up): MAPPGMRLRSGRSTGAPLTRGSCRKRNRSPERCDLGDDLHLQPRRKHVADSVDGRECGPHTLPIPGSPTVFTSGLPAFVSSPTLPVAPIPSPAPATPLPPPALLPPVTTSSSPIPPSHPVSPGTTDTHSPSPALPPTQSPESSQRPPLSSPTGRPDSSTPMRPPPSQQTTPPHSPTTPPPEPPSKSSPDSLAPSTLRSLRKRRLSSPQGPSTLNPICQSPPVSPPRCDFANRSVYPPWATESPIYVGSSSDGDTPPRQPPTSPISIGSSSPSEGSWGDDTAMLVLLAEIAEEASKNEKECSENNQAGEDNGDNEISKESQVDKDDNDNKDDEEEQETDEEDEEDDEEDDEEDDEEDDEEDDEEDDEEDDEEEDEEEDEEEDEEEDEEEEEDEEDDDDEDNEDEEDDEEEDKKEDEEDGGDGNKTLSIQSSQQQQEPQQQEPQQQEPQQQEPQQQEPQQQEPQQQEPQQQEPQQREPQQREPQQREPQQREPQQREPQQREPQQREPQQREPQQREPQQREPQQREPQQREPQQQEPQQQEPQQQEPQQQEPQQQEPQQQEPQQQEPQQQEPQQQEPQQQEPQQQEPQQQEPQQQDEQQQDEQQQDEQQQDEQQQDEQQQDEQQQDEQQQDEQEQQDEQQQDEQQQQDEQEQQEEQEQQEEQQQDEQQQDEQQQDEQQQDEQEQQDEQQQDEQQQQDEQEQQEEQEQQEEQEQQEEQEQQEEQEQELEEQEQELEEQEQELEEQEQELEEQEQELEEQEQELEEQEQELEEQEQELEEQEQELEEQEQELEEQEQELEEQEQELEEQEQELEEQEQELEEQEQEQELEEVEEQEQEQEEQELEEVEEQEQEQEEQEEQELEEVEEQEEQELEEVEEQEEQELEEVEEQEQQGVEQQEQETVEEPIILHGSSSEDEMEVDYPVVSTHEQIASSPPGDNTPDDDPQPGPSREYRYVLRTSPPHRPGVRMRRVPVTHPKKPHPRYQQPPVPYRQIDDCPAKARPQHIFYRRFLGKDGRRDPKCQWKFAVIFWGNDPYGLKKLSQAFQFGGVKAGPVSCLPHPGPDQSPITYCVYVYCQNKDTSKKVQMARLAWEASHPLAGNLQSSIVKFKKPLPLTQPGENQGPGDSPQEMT
* marks the source's active call; other numbers are inactive results. Hits are enriched below; roughly 0.99% of the tested compounds scored in any of these assays.

How did COc1ccccc1NCC(=O)N/N=C/c1c(O)ccc2ccccc12 do in these assays?
RTF Ca sens inh: 0; RTF Ca sens act: -3; LANA DNA inh: 3; Keap1-Nrf2 PPI: 0; LANA-H2B inh: -3

How did O=C(NN=Cc1ccccc1O)c1cccc([N+](=O)[O-])c1 do in these assays?
RTF Ca sens inh: -4; RTF Ca sens act: 0; LANA DNA inh: 4; Keap1-Nrf2 PPI: 3

What do the screens show for `CC[C@]12c3[nH]c4ccccc4c3CCN1C(=O)C(CC(=O)NC/C=C(\C)CCC=C(C)C)C[C@@H]2C(=O)N1CCN(C(=O)c2ccco2)CC1` (stereo partly specified)?
RTF Ca sens inh: -11; RTF Ca sens act: -1; LANA DNA inh: 0; Keap1-Nrf2 PPI: 0; LANA-H2B inh: active

Results for CCN(C[C@H]1N[C@@](Cc2ccccc2)(C(=O)OC)[C@H]2C(=O)N(C)C(=O)[C@@H]12)S(=O)(=O)c1ccc(OC)cc1 ?
RTF Ca sens inh: -3; RTF Ca sens act: -5; LANA DNA inh: -2; Keap1-Nrf2 PPI: 4; LANA-H2B inh: active

How did N=C1/C(=C/c2coc3ccccc3c2=O)C(=O)N=C2SC(c3ccco3)=NN12 do in these assays?
LANA-H2B inh: -5

How did c1ccc(Cc2nnc3n2CCCCC3)cc1 do in these assays?
RTF Ca sens inh: -13; RTF Ca sens act: -4; LANA DNA inh: -1; Keap1-Nrf2 PPI: 3; LANA-H2B inh: -9

Results for O=C(COC(=O)c1cccs1)Nc1cccc(S(=O)(=O)NC2=NCCCCC2)c1 ?
RTF Ca sens inh: -8; RTF Ca sens act: -1; LANA DNA inh: 0; Keap1-Nrf2 PPI: 0; LANA-H2B inh: 0

Results for CCC(C)NC(=O)c1ccccc1NC(=O)Nc1ccccc1 (stereo unspecified) ?
RTF Ca sens inh: -4; RTF Ca sens act: -5; LANA DNA inh: 1; Keap1-Nrf2 PPI: -3; LANA-H2B inh: 16*

Results for CCOc1c(C)cnc2c1c(=O)n(Cc1ccc(Cl)cc1)c(=O)n2C ?
RTF Ca sens inh: -1; RTF Ca sens act: -7; LANA DNA inh: 0; Keap1-Nrf2 PPI: -6; LANA-H2B inh: 17*

Results for CCN(CC)c1ccc(/C=C2\C(=O)c3ccc(C(=O)O)cc3C2=O)cc1 ?
RTF Ca sens inh: -98; RTF Ca sens act: 74*; LANA DNA inh: -45; Keap1-Nrf2 PPI: -189; LANA-H2B inh: -9

Results for Nc1ccccc1N=Cc1ccc(-c2cccc(Cl)c2)o1 ?
RTF Ca sens inh: -14; RTF Ca sens act: 2; LANA DNA inh: 0; Keap1-Nrf2 PPI: 4; LANA-H2B inh: 3

What do the screens show for `Cc1nc(NC(=O)C2CC2)sc1C(=O)Nc1ccccc1`?
RTF Ca sens inh: -7; RTF Ca sens act: -6; LANA DNA inh: 0; Keap1-Nrf2 PPI: -1; LANA-H2B inh: -5

Results for CCN(CC)C(=O)CSc1ccc(C(F)(F)F)cc1[N+](=O)[O-] ?
RTF Ca sens inh: 6; RTF Ca sens act: -4; LANA DNA inh: -1; Keap1-Nrf2 PPI: -5; LANA-H2B inh: -1

How did c1ccc2c(c1)CCCN2Cc1nnc2n1CCCCC2 do in these assays?
RTF Ca sens inh: -54; RTF Ca sens act: 37*; LANA DNA inh: 21; Keap1-Nrf2 PPI: 5; LANA-H2B inh: 59*

How did O=C(O)Cc1ccc(N=Nc2c(O)c(C(=O)O)cc3ccccc23)cc1 do in these assays?
RTF Ca sens inh: 17; RTF Ca sens act: -19; LANA DNA inh: 92*; Keap1-Nrf2 PPI: -2; LANA-H2B inh: -11

Results for Cc1nc(C(=O)Nc2ccccc2Cl)cc2c1[nH]c1ccccc12 ?
RTF Ca sens inh: 1; RTF Ca sens act: 2; LANA DNA inh: 1; Keap1-Nrf2 PPI: 0; LANA-H2B inh: 8.3*

Results for S=C(Nc1cccc(Cl)c1)N(CCCN1CCCC1)Cc1cccn1Cc1ccc(Cl)cc1 ?
RTF Ca sens inh: 3; RTF Ca sens act: 12; LANA DNA inh: 0; Keap1-Nrf2 PPI: -4; LANA-H2B inh: 2

What do the screens show for `N#C/C(=C\C=C\c1ccccc1)c1nc(-c2ccc3c(c2)OCO3)cs1`?
RTF Ca sens inh: -24; RTF Ca sens act: 34*; LANA DNA inh: 4; Keap1-Nrf2 PPI: 0; LANA-H2B inh: 2

How did O=S(=O)(c1cccc(-c2cn3ccccc3n2)c1)N1CCCCC1 do in these assays?
RTF Ca sens inh: 10; RTF Ca sens act: -3; LANA DNA inh: -1; Keap1-Nrf2 PPI: 1; LANA-H2B inh: 18*

Results for COc1ccccc1-[n+]1c(C)cc(/C=C2\Sc3ccccc3N2C)cc1C ?
RTF Ca sens inh: -62; RTF Ca sens act: 48*; LANA DNA inh: -16; Keap1-Nrf2 PPI: -10; LANA-H2B inh: -51

How did Cc1ccc(C(=O)CCC(=O)OCC(=O)Nc2c(C)nn(-c3ccccc3)c2C)cc1 do in these assays?
RTF Ca sens inh: -21; RTF Ca sens act: 8; LANA DNA inh: 0; Keap1-Nrf2 PPI: 0; LANA-H2B inh: -3

How did CCOc1ccccc1CN1CCNC(=O)C1CC(=O)NCCc1ccccn1 (stereo unspecified) do in these assays?
RTF Ca sens inh: -11; RTF Ca sens act: 0; LANA DNA inh: 2; Keap1-Nrf2 PPI: -1; LANA-H2B inh: 99*

How did COc1ccc(NC(=O)c2ocnc2C)cc1OC do in these assays?
RTF Ca sens inh: -4; RTF Ca sens act: 1; LANA DNA inh: 1; Keap1-Nrf2 PPI: 1; LANA-H2B inh: -1

Results for O=C1CC(=O)Nc2cc(S(=O)(=O)N3CCOc4ccc(Cl)cc43)ccc2N1 ?
RTF Ca sens inh: -2; RTF Ca sens act: 2; LANA DNA inh: 0; Keap1-Nrf2 PPI: 1; LANA-H2B inh: 31*

How did Cc1cc(C)c(NC(=O)CC(C)(C)C)c(Cl)c1 do in these assays?
RTF Ca sens inh: 5; RTF Ca sens act: 0; LANA DNA inh: -2; Keap1-Nrf2 PPI: 3; LANA-H2B inh: 2

Results for CC(NC(=O)C(=O)NN=C1CCCCCCCCCCC1)c1ccccc1 (stereo unspecified) ?
RTF Ca sens inh: -19; RTF Ca sens act: -7; LANA DNA inh: 1; Keap1-Nrf2 PPI: 0; LANA-H2B inh: 12*

What do the screens show for `NC(=O)[C@@H]1CC2(CC(c3cccc(NC(=O)CC(c4ccccc4)c4ccccc4)c3)=NO2)CN1C(=O)COc1ccc(Cl)cc1` (stereo partly specified)?
RTF Ca sens inh: -11; RTF Ca sens act: -6; LANA DNA inh: 1; Keap1-Nrf2 PPI: -2; LANA-H2B inh: 6

What do the screens show for `O=C(CCc1ccccc1)NCC1OCCc2ccccc21` (stereo unspecified)?
RTF Ca sens inh: -7; RTF Ca sens act: 6; LANA DNA inh: 1; Keap1-Nrf2 PPI: -1; LANA-H2B inh: 6

What do the screens show for `Nc1nc(O)c(N=Nc2ccc(S(N)(=O)=O)cc2)c(=O)[nH]1`?
LANA-H2B inh: 0

Results for COc1ccc(C(=O)c2sc3nc(C)cc(-c4cccs4)c3c2N)cc1OC ?
RTF Ca sens inh: -57; RTF Ca sens act: 44*; LANA DNA inh: 26; Keap1-Nrf2 PPI: 5; LANA-H2B inh: -1

How did CCC(C)NCCOCCOc1ccc(Cl)c2ccccc12 (stereo unspecified) do in these assays?
RTF Ca sens inh: -11; RTF Ca sens act: 7; LANA DNA inh: -2; Keap1-Nrf2 PPI: 0; LANA-H2B inh: 12*
